# Compound activity (PubChem BioAssay)
# MITF TRPM1 HTS: MITF TRPM1 promoter activation in melanoma cells. SK-MEL-5 TRPM1-promoter luciferase, 24 h; % of positive control, neutral wells = 0. activation, % at 12.5 µM. 0.75% of 300,000 active;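 active means mean activation of at least 80% with every replicate also reaching 80%; inconclusive means mean reaches 80% but some replicate falls short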;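 further: 0% = neutral control wells and 100% = parthenolide positive control wells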
# esBAF inh: SWI/SNF esBAF complex inhibition; mouse ES cells, Bmi1-luciferase knock-in reporter, 24 h; 100% = twice the neutral-well signal; reporter increase, % at 12.5 µM; 2% of 350,000 active; in the data active means activation above about 40%; inconclusive means no clear call, values can overlap the other calls;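 further: 0% = median of the plate's neutral control wells and 100% = double that signal; a rise in the Bmi1 reporter signal indicates esBAF inhibition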
# HSF1 inh: HSF1 inhibition; NIH3T3-HGL HSE-luciferase, MG132-induced, luminescence 8 h; stronger effect = lower value; activity change, negative = inhibition, % at 7.5 µM (by protocol); 0.77% of 300,000 active;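 active means more than half of replicate wells show activity change below -50%, luminescence cut by over half; inconclusive means some wells, but at most half, below -50%; inactive means no replicate well below -50%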;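 further: luciferase reports HSF-1 transcriptional activity via heat shock element; 0% = median of DMSO wells and -100% = zero luminescence signal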
# Wnt bcat act: activates Wnt/beta-catenin signaling in a reporter cell assay. activation, % at 9.35 µM. 1.2% of 300,000 active. activator, plate reader; in the data active means activation above about 30%, passing the limit was not always enough; inconclusive means no clear call, values can overlap the other calls;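 further: 0% = neutral control wells and 100% = positive control wells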
# HSF1 activator: increases HSF-1 driven luciferase reporter signal | 1.7% of 300,000 active | activation, % at 9 µM | NIH3T3-HGL HSF-1 luciferase reporter, MG132, 8 h; 100% = twice DMSO control signal;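 active means mean replicate activation of at least 50% with a set share of replicates each reaching 50%; inconclusive means only one of those two conditions met; inactive means mean below 50% and too few replicates reaching it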;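 further: 0% = median of the neutral control wells and 100% = twice that signal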
# The depositor's hits bear a star; ? = inconclusive; / = no result given. An excerpt weighted towards active compounds, which were near 3.8% of everything screened.
SMILES,MITF TRPM1 HTS,esBAF inh,HSF1 inh,Wnt bcat act,HSF1 activator
Cc1[nH]c2ccccc2c1CCNC(=O)c1ccc2c(c1[N+](=O)[O-])C(=O)c1ccccc1C2=O,-10,-12,23,/,58*
Cc1onc(-c2ccccc2Cl)c1C(=O)Nc1ccc(OCC(=O)N2CCOCC2)cc1,-4,-4,-85*,/,-87
O=C(/C=C/c1cccs1)Nc1ccc([N+](=O)[O-])cc1,68,/,20,31*,26
COc1ccccc1C(=O)N1C[C@H]2[C@@H](c3ccccc31)[C@@H](CO)N2C(=O)Cc1cccnc1,/,-4,/,/,/
Cc1noc(C)c1NC(=O)Nc1cccc2c1O[C@H](CN(C)Cc1ccc(Cl)c(Cl)c1)[C@H](C)CN([C@@H](C)CO)C2=O,/,1,/,/,/
COC(=O)c1sc(NC(=O)COc2ccccc2)nc1C,56,-1,17,/,29
O=C(c1cnn(-c2ccccc2)c1)c1ccc2ccccc2c1O,76,5,36,19,58*
COc1ccc(C(=O)Cn2nnc(-c3ccccc3-n3cnnn3)n2)cc1,-1,-1,-2,0,6
CCCc1cc2c(=O)c(-c3ccccn3)coc2cc1OC,116*,100*,15,53*,47
CSc1nc2ccc(NC(=O)c3cccs3)cc2s1,90*,78*,/,20,/
CC(C)NC(=O)Nc1ccc2c(c1)C(=O)N([C@@H](C)CO)C[C@@H](C)[C@H](CN(C)Cc1ccc(C(F)(F)F)cc1)OCCCC[C@H](C)O2,/,-5,/,/,/
O=C1C=C(Nc2ccccc2C(=O)O)c2ccccc2C1=O,-34,-5,64,7,93*
O=C(Nc1ccc(F)cc1)Nc1ccc2c(c1)[C@@H]1C[C@@H](CC(=O)N3CCOCC3)O[C@@H](CO)[C@@H]1O2,/,-3,/,/,/
O=C(CC1C(=O)N(Cc2ccccc2)C(=S)N1CCN1CCOCC1)Nc1ccc(F)cc1 (configuration not stated),-2,/,20,-2,61*
CN1CCN(NC(=O)c2cccc(F)c2)CC1,2,0,2,-1,-11
CCOC(=O)NCc1ccccc1,-2,-4,5,/,24
Cc1cc(Cl)ccc1OCC(=O)N1CCCCC1,50,58*,12,/,15
COc1ccc(C(=O)/C=C/c2ccccc2OC)c(OC(=O)c2ccc([N+](=O)[O-])cc2)c1,13,/,33,38*,?
O=C(NCCc1ccc(Cl)cc1)c1ccc2nccnc2c1,53,33,43,25,60*
O=C1N=c2ccccc2=C1c1sc(Nc2cccc(O)c2)nc1O,/,51*,1,1,4
CSc1nnc2c(n1)c(C)nn2-c1cccc(C)c1,/,45*,3,37*,3
COc1ccc(S(=O)(=O)N(C)C[C@H]2Oc3ccc(NC(=O)c4ccncc4)cc3CC(=O)N([C@@H](C)CO)C[C@@H]2C)cc1,/,1,/,/,/
O=C(NC1Cc2ccccc2C1)[C@H]1[C@H](CO)[C@H]2Cn3c(cccc3=O)[C@H]2N1C(=O)C1CC1,/,-2,/,/,/
COCCOC1CCN(C(=O)c2cc(COc3ccc(-n4cncn4)cc3)on2)CC1,-3,-1,-15,2,-12
Nc1nc2c(-c3ccc(Br)cc3)nnn2c2ccccc12,40,16,16,43*,56*
SMILES,MITF TRPM1 HTS,esBAF inh,HSF1 inh,Wnt bcat act,HSF1 activator
CCCn1nnnc1NCc1cccc(OC)c1,-4,-9,1,-1,2
C[C@@H]1CN([C@@H](C)CO)C(=O)c2cccc(N(C)C)c2O[C@@H]1CN(C)C(=O)Nc1ccccc1,/,5,/,/,/
O=C(c1cc(COc2ccc(F)cc2Cl)on1)N1CC2C[C@@H]3CC1C[C@H](C2)C3,38,59*,37,15,49
CCC(=O)Nc1ccc2c(c1)C(=O)N(C)[C@H]1CC[C@@H](CC(=O)NCCc3ccccc3)O[C@H]1CO2,/,6,/,/,/
CCn1c(=O)c([N+](=O)[O-])c(Cl)c2ccccc21,-93,/,226,/,313*
O=C(Nc1ccccc1Cl)c1cccc(COc2cc(Cl)ccc2Cl)c1,45,/,-10,38*,-10
Cc1nc(Sc2ccc(Br)cc2)c(C#N)c(C)c1[N+](=O)[O-],22,-7,74,20,128*
COc1ccccc1C(=O)NC(=O)Nc1cccc(Cl)c1,46,-2,15,43*,18
COC(=O)c1ccc(N=NN2CCOCC2)cc1,35,/,9,27,16
C[C@H](CO)N1C[C@H](C)[C@@H](CN(C)C(=O)Nc2ccccc2)Oc2c(NC(=O)Nc3cccc4ccccc34)cccc2C1=O,/,-3,/,/,/
CCCCNC(=O)c1ccc(NC(=O)C2CCCO2)cc1 (configuration not stated),2,0,-5,1,7
CN(C)S(=O)(=O)c1cccc(-c2csc(N/N=C/c3ccco3)n2)c1,29,28,4,4,20
Cc1noc(C)c1NC(=O)N(C)C[C@H]1Oc2ccc(NC(=O)CCC(F)(F)F)cc2CC(=O)N([C@H](C)CO)C[C@@H]1C,/,-2,/,/,/
CO[C@H]1CN(C)C(=O)c2ccc(NC(=O)Nc3cccc(F)c3)cc2OC[C@@H](C)N(C(=O)C2CC2)C[C@@H]1C,/,9,/,/,/
Cc1ccc(Cn2c(Sc3ncccn3)nc3c2c(=O)[nH]c(=O)n3C)cc1,/,0,-65*,-2,-73
Cc1cc2oc(=O)cc(CN(C)Cc3ccccc3)c2cc1C,/,48*,/,8,/
CCN1CCN(c2cc(C)c3cc(NC(=S)N4CCCC(C)C4)ccc3n2)CC1 (configuration not stated),-3,-23,-79*,-3,-82
CCOC(=O)Cc1ccc2sc(-c3ccccc3)nc2c1,20,69*,53,/,92*
O=C(CSc1cn(Cc2ccccc2)c2ccccc12)Nc1nccs1,/,73*,45,53*,65*
COCC(=O)Nc1ccc2c(c1)C(=O)N(C)[C@@H]1CC[C@H](CC(=O)OC)O[C@@H]1CO2,/,-1,/,/,/
CNC[C@@H]1Oc2ncc(-c3cccc(C(=O)N(C)C)c3)cc2C(=O)N([C@@H](C)CO)C[C@@H]1C,/,-8,/,/,/
Cc1ccnc(NC(=O)c2ccc([N+](=O)[O-])s2)c1,-27,29,48,42*,70*
c1ccn2c(SCc3ccc4c(c3)OCO4)nnc2c1,4,/,-65*,/,-73
O=c1c2ccccc2nnn1CSc1ncnc2ccccc12,-9,/,78,/,112*
C/C(CC(=O)Nc1ccc(C)c(Cl)c1)=N\NC(=O)Cc1ccccc1,17,-3,21,/,?
SMILES,MITF TRPM1 HTS,esBAF inh,HSF1 inh,Wnt bcat act,HSF1 activator
O=C(NNC(=S)Nc1ccccc1Cl)c1ccccc1,93*,71*,22,24,49
CCC(=O)Nc1ccc(C(=O)OCc2ccc(Cl)c(Cl)c2)cc1,4,/,-5,-1,21
O=C(N=C1c2ccccc2CN1c1ccc(F)c(Cl)c1)c1cccnc1Cl,/,/,61,1,69*
Cc1ccc(C)c(NC(=O)CSc2nccn2Cc2ccco2)c1,31,56*,14,7,8
Cc1ccc(NC(=O)CCSc2ccccc2)c(C)c1,25,/,4,/,18
CC1=Nc2cc(C(=O)O)ccc2Sc2c(C)ccc(C)c21,12,/,110,-5,101*
Fc1cccc(Cl)c1Cc1noc(/C=C/c2ccccc2)n1,60,43*,4,15,10
C[C@@H]1CN([C@H](C)CO)C(=O)c2cc(NS(C)(=O)=O)ccc2O[C@@H]1CN(C)Cc1ccc(C(=O)Nc2ccccc2N)cc1,/,-9,/,/,/
C[C@@H]1CN([C@@H](C)CO)C(=O)c2cc(NC(=O)Cc3ccccc3)ccc2O[C@@H]1CN(C)S(=O)(=O)c1ccc(F)cc1,/,-2,/,/,/
